Assay outcomes as filed in PubChem.
Shown are actives, neighbours in structure and some others; about 15% of the full set was active somewhere.
DT40 TDP1 no CPT – qHTS for Inhibitors of human tyrosyl-DNA phosphodiesterase 1 (TDP1): qHTS in cells in absence of CPT; hit rate 15% among 420,000; Potency, µM (series often up to 46.2 µM), without a hit: at the highest dose activity change, negative = growth inhibition, usual class: inhibitors; DT40 Tdp1-/- hTDP1 cells, no CPT, ATP luminescence, 48 h; note: nearly all actives have a fitted effect of over 55% in size
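Compound effects on proliferation are scored in DT40 Tdp1-/-;hTDP1 cells in the absence of CPT. ATP levels (CellTiter-Glo luminescence) are recorded after a ≥48 hr, 37 °C incubation.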
VP16 counter – Gal4-VP16 reporter inhibition counter-screen; Drosophila S2 Gal4-VP16 UAS-luciferase, luminescence, 20 h; Potency, µM (top dose mostly 53.6 µM), inactives show at the top dose activity, negative = inhibition, most hits filed as inhibitors; hit rate 3.5% among 310,000; AID 2546;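 note: Gal4-VP16 expression switched on by copper sulfate through the metallothionein promoter; nearly all actives have a fitted effect of over 50% in size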
RORgamma inh – inhibitors of mouse ROR gamma transcriptional activity. P51450. Drosophila S2 Gal4-RORgamma UAS-luciferase reporter, 20 h. Potency, µM (doses to about 53.6 µM), without a hit: at the top dose activity change, negative = inhibition, usual class: inhibitors. hit rate 5.4% among 310,000. AID 2551; note: nearly all actives have a fitted effect of over 60% in size
Target sequence (P51450 whole entry, looked up, the tested form may be a part): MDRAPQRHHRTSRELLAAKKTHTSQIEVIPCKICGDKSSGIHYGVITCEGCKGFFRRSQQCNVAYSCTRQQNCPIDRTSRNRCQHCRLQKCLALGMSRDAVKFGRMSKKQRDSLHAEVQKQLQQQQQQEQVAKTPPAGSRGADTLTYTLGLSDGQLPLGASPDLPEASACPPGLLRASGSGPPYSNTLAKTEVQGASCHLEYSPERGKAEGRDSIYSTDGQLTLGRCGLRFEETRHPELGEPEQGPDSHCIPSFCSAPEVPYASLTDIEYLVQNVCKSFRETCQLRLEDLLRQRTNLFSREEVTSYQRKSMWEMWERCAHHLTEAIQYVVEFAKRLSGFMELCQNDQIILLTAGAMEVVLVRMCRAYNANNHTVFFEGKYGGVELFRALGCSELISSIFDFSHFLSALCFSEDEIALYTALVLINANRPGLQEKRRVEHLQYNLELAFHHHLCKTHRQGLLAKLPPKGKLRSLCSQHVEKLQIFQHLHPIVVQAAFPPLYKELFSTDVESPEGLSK
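Read-out: Photinus luciferase luminescence; inhibitors lower reporter signal. Insect Schneider cells with Gal4-ROR gamma fusion under metallothionein promoter, UAS reporter; 700 uM final copper sulfate induction, 20 hr, ambient temperature.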
ELG1 DNA repair – inhibitors of ELG1-dependent DNA repair in HEK293T cells; AID 504467; Potency, µM (top dose mostly 46.1 µM), inactives show at the highest dose activity change, negative = inhibition, actives largely listed as inhibitors; hit rate 2.3% among 330,000; HEK293T ELG1-luciferase reporter, luminescence, 16 h; DNA damage induced by 5-fluorouridine; note: nearly all actives have a fitted effect of over 55% in size
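DMSO vehicle served as the neutral condition. Each well held 2,000 cells given 5-fluorouridine plus compound; after 16 hr at 37 °C/5% CO2, ONE-Glo was added and luciferase measured 30 min later.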
TDP1 cell CPT – growth inhibition of DT40 Tdp1-/-;hTDP1 cells with camptothecin (screen for TDP1 inhibitors); hit rate 12% among 420,000; AID 686979; Potency, µM (titrated, usually from 46.2 µM), for the others: at the highest dose activity change, negative = growth inhibition, usual class: inhibitors; chicken DT40 Tdp1-/-;hTDP1 cells + 20 nM CPT, ATP luminescence, 48 h; note: nearly all actives have a fitted effect of over 55% in size
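Cell growth measured by CellTiter-Glo luminescence after a minimum 48 h, 37 C compound exposure with 20 nM CPT in Tdp1-knockout DT40 cells stably expressing hTDP1, seeded 400/well; qHTS titration format.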
12-LOX inh – ALOX12 (human) lipoxygenase inhibition; hit rate 1.1% among 580,000; P18054; Potency, µM (top dose mostly 108 µM), inactives show at the highest dose activity change, negative = inhibition, actives largely listed as inhibitors; AID 1671190; purified 12hLO, xylenol orange hydroperoxide absorbance
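Purified human 12hLO at 150 nM in 25 mM Hepes, 0.01% Triton X-100, pH 7.0, preincubated 15 min at room temperature with compound. Reaction started with 40 uM arachidonic acid, 30 min at room temperature. Hydroperoxide measured by Fe-xylenol orange, 573/405 nm absorbance ratio.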
* marks the source's active call; other numbers are inactive results; ? = inconclusive; . = no result given; ! = repeats disagree; [ ] = dose if it differs, or a comment. Calls come from the whole dose curve; as a rule, active = well fitted curve in the direction sought with a large enough effect; inconclusive = small, poorly fitted or top-dose-only effect, or another doubt; inactive = no such curve, though single readings can be large; an effect the other way counts as inactive or inconclusive. % is set by controls: 0 for no effect and ±100 for the full control effect; potency is the fitted concentration of half-maximal effect.

SMILES	DT40 TDP1 no CPT	VP16 counter	RORgamma inh	ELG1 DNA repair	TDP1 cell CPT	12-LOX inh
COCCNC(=O)C(C)[C@@H]1CC[C@@]2(C)CC[C@H](NC(=O)c3cnccn3)[C@@H](C)[C@@H]2[C@H]1O (stereo not given in full)	.	.	.	.	.	-10%[176 µM]
N#Cc1ccc(S(=O)(=O)N2CCC(C(=O)Nc3ccnn3Cc3ccccc3)CC2)cc1	.	.	.	.	.	1%
Cc1cc(C)cc(NC(=S)N2CCN(c3ncc(C(F)(F)F)cc3Cl)CC2)c1	?	-26%	3.5µM*	29%	?	393%
COc1ccc(-c2csc(Nc3cc(C)ccn3)n2)cc1C	?	-26%	?	?	?	?
CCOC(=O)c1ccc(NC(=O)CN2C(=O)NC3(CCCCCCC3)C2=O)cc1	?	.	.	8%	15µM*	6%
Cc1onc(-c2cnn(C)c2NCc2ccc(C#N)cc2)c1C(=O)NC1CCCCC1	.	.	.	.	.	2%[176 µM]
Cc1ccc(CN(c2ccc(C(=O)N3CCc4ccccc4C3)cc2)S(C)(=O)=O)cc1	15µM*	2%	18%	16µM*	?	0%
C=CC[C@@H](CC(=O)N[C@@H](CO)Cc1ccccc1)C(=O)N[C@H](COC(=O)[C@H](CC=C)CC(=O)OC(C)(C)C)Cc1c[nH]c2ccccc12	21µM*	.	.	?	?	3%
Cc1nc2ccccn2c(=O)c1Cc1nnc(SCC(=O)Nc2ccccc2)n1C	.	.	.	.	.	1%
CCCOc1ccc(CSc2ncn[nH]2)cc1	5.8µM*	-20%	42%	?	4.6µM*	11%
COc1ccc(NC(=O)N2CCC3(CC2)N(CC2CC2)C(=O)CS3=O)cc1 (stereo not given)	.	.	.	.	.	11%
O=c1c(S(=O)(=O)c2ccc(Cl)cc2)cn(Cc2ccccc2F)c2ccc(F)cc12	23µM*	0%	?	-24%	?	-8%
CC(Sc1nnc(-c2cccs2)n1C1CC1)C(=O)NC1(C#N)CCCCC1 (stereo not given)	.	.	.	.	.	6%
CC(=O)Nc1ccc(NC(=O)CN(C)Cc2ccc(C(F)(F)F)cc2)cc1	.	.	.	.	.	-1%
O=C(COc1ccccc1)Nc1ccccc1N1CCN(c2ccc(F)cc2)CC1	?	-10%	?	-1%	?	0%[57.4 µM]
CCOC(=O)[C@H]1[C@H]2COc3ccc(OC)cc3[C@H]2N2C(=O)CN(Cc3ccccc3)C(=O)[C@@]12C	9%	.	.	.	17%	-8%
COCCCNC(=S)N/N=C/c1ccc(OC)c(Br)c1	?	11µM*	1µM*	9%	?	25µM*
COc1cc(/C=N/O)c(Br)c(Br)c1OCc1ccccc1Cl	.	.	.	.	.	-10%
Cc1cccc(CNC(=O)c2ccc3c(c2)c(C)c(C)n3Cc2ccccc2)c1	?	.	.	.	21µM*	-27%
CN(C)c1ccc(/C=C(\C#N)c2ccccn2)cc1	23µM*	7.9µM*	7.1µM*	?	-28%	?
Cn1c(SCC(=O)N/N=C/C=C/c2ccco2)nc2ccccc21	18µM*	-6%	?	-15%	18µM*	-21%
Cc1ccc(OCC(O)CN2CCN(CC(O)COC(C)C)CC2)c(C(C)(C)C)c1 (stereo not given)	?	4%	10%	-3%	?	-5%
CC1=C(/C=C/C(C)=N\NC(=O)c2ccncc2)C(C)(C)CCC1	?	?	7.9µM*	-8%	?	19%
CCN(CC)P(=O)(Nc1ccc(C)cc1Br)c1ccc(N(C)C)cc1NC(=O)c1ccco1 (stereo not given)	16µM*	8%	33%	?	?	?
COc1ccc(O)c(/C=N/NC(=S)Nc2cccc(S(=O)(=O)N(C)C)c2)c1	6.5µM*	?	?	?	6.5µM*	?
SMILES	DT40 TDP1 no CPT	VP16 counter	RORgamma inh	ELG1 DNA repair	TDP1 cell CPT	12-LOX inh
O=C(Cn1nc(C(=O)O)c2ccccc2c1=O)Nc1ccc(F)c(F)c1F	.	.	.	.	.	-3%
O=C(N/N=C/c1cc(Br)c(Br)o1)c1cccnc1	18µM*	?	?	-14%	16µM*	-9%
CCNc1nc(NCC)nc(N(CC)C(N)=S)n1	3%	?	5µM*	?	3%	?
COC(=O)c1cc(NC(=O)c2ccccc2)c(=O)oc1/C=C/Nc1ccc(Oc2ccccc2)cc1	23µM*	2%	?	3%	-25%	1%
CN(C)C[C@@H]1CN(C)C[C@H]1NC(=O)c1nn(C)c2ccccc12	.	.	.	.	.	50%
C=C(Br)CNCCCC	.	.	.	.	.	-19%
COCC(=O)N1CCC2CC1c1c(-c3ccc(C(F)(F)F)cc3)cccc12 (stereo not given)	?	.	.	.	23µM*	1%
Nc1ccn(CCCN2CCN(Cc3cccc4ccccc34)CC2)c(=O)n1	?	.	.	.	-5%	3%
CC(=O)N1CCc2cc(NC(C)C(=O)Nc3ccc(OC(F)F)cc3)ccc21 (stereo not given)	.	.	.	.	.	28%
CC(=O)c1cccc(NS(=O)(=O)c2cc(-c3cnc(C4CC4)o3)ccc2C)c1	5.2µM*	-15%	-1%	?	5.8µM*	-9%
Cc1cc(N2CCN(C)CC2)ccc1NC(=O)c1cccc(S(=O)(=O)N2CCc3ccccc3C2)c1	18µM*	?	?	16%	23µM*	13%
COc1cc(OC)c(OC)cc1CNC(=O)c1cccc(S(=O)(=O)N2CCc3ccccc3C2)c1	8.2µM*	.	.	?	13µM*	-4%
CCOC(=O)c1c(C)[nH]c(C(=O)OC(C)C(=O)Nc2ccc(C)cc2)c1C (stereo not given)	-23%	.	.	.	-27%	-1%
Cc1cc(CN2CC(N(C)c3ccccc3C)C2)on1	.	.	.	.	.	10%[176 µM]
Cc1cc(NC(=O)COc2cccc(Oc3ccccc3)c2)no1	?	.	39%[0.365 µM]	2%	13µM*	5%
COc1ccc(N(Cc2cc3ccccc3[nH]c2=O)C(=O)c2cccc(Cl)c2)cc1	23µM*	.	.	.	16µM*	-23%
